Measured values taken from ChEMBL document CHEMBL3988442, “University of Dundee, Small-Polar-MMV Screening Library” (2021).

Columns and labels:
[1] = target: T1, Aspartate--tRNA(Asp/Asn) ligase (Mycobacterium tuberculosis (strain ATCC 25618 / H37Rv)) (UniProt P9WFW3); assay: Assay for Asp RNA synthetase-1 from Mycobacterium tuberculosis; type: functional; design: scale not given: direction of the effect not stated beside the values; details: 30 µM; note: in the data most compounds retested in dose-response had high values
T1 sequence (whole entry): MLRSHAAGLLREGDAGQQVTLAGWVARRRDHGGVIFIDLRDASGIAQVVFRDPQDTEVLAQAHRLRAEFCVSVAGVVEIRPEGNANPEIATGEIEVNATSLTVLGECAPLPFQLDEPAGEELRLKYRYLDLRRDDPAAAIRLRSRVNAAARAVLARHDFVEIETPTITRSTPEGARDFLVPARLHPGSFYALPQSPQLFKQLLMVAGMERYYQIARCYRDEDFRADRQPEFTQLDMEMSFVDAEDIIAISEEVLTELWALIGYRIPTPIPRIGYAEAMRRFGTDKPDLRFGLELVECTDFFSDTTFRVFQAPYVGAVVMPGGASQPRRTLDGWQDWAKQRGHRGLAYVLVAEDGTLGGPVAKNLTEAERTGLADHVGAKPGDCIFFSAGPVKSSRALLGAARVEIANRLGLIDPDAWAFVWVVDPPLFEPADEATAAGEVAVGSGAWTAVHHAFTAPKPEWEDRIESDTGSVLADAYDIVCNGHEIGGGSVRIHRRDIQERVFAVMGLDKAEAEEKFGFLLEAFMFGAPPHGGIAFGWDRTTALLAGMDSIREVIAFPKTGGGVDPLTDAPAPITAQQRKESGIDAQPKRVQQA

[2] = target: Shiga toxin 2 (Escherichia coli O157:H7) (UniProt P09385+P09386); assay: E. coli 0.157:H7 Shiga Toxin SOP - stx2 screening assay; type: functional; design: scale not given: direction of the effect not stated beside the values; details: 30 µM

Structure (SMILES) | Percent Effect [1] [%] | Percent Effect [2] [%]
O=C(CCc1ccsc1)NCC1CCN(c2ccccc2)C1 (centres undefined) | 0.529 | -12.3
CC(C)c1nn(C)c(N2CCOCC2)c1CNCC(=O)N(C)C | -4.92 | -14.4
Cc1nc[nH]c1CN1CCN(C(=O)CCC(F)(F)F)[C@H]2CS(=O)(=O)C[C@H]21 | -2.31 | 17.8
Cc1nn(C)c(C)c1CC(=O)N1CCCC(n2ccnc2)C1 (centres undefined) | -4.83 | 12.9
CSCc1cccc(S(=O)(=O)N2CCC(C)CC2)c1 | -1.92 | 4.74
O=S(=O)(c1ccccc1)N1CCN(CCn2ccnc2)CC1 | -3.1 | 2.08
CCN(C)S(=O)(=O)N(CC)Cc1ccc2c(c1)OCO2 | 3.49 | 12.6
O=S(=O)(NCCN1CCCCC1Cn1cncn1)c1ccccc1 (centres undefined) | 1.46 | 5.96
CCN1CCN(C(=O)C(C)N2CCN(Cc3nccn3C)CC2)CC1 (centres undefined) | 0.262 | -3.01
CC(c1cccc(S(N)(=O)=O)c1)N(C)CCOc1ccccc1 (centres undefined) | 0.185 | -29.3
c1cncc(COCc2nnc3n2CCN(Cc2ccoc2)C3)c1 | -0.0297 | -40.3
COc1ccc(-c2nc(CN3CC(n4cc(C)cn4)C3)no2)cc1 | 6.9 | -20.1
COc1ccc(OC)c(-c2nc(CN(C)Cc3nncn3C)c(C)o2)c1 | 5.61 | -20.1
CCc1ccc(NS(=O)(=O)CC2=NC(=O)n3cccc3C2=O)cc1 | 0.755 | -77.4
CC(C)(C)n1cc(C(=O)N2CCN(Cc3ccsc3)CC2)cn1 | -3.48 | 30.7
CC(C)Oc1ncnc2c1CCN(Cc1cccs1)CC2 | 1.14 | 17.6
Cc1cc(C)c(OCC(=O)NS(=O)(=O)c2cccnc2)c(C)c1 | -4.5 | -1.8
